Calls of active or inactive are those of the source.
Key:
[1] = test system: Plasmodium falciparum Sir2 (PF13_0152, Sir2A); experiment: Plasmodium falciparum Sir2A binding compounds – biochemical, small-molecule microarray, 635 nm fluorescence, primary screen (AID 1098); details: fluorescence 635 nm, higher = more signal;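 note: score merges spot fluorescence intensity with its signal-to-noise ratio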
[2] = probe aDKK1 binding to arrayed compounds – biochemical, biotinylated probe, 635/667 nm fluorescence, primary screen (AID 1099); details: small-molecule microarray, higher = more signal;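 note: score merges 667nm spot fluorescence with signal to noise across triplicate slides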
[3] = probe aCHRDL2 binding to arrayed compounds – biochemical, biotinylated probe, 635/667 nm fluorescence, primary screen (AID 1100); details: small-molecule microarray, higher = more signal
[4] = change in splice reporter luminescence, either direction, cell-based, HEK293, spliceosome inhibition project, primary screen (AID 1101); details: HEK293 splicing luciferase reporter, 24 h, higher = more signal, called active from +8 up or from −8 down;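 note: HEK293 cells carrying a splicing-competent luciferase reporter gene; test concentration not given here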
[5] = molecular target: Fibroblast growth factor 10 (Homo sapiens) (UniProt O15520); experiment: compounds binding fibroblast growth factor 10 – biochemical, small-molecule microarray, 635 nm fluorescence, primary screen (AID 1102); details: FGF10 binding, fluorescence 635 nm, higher = more signal
Chain of Fibroblast growth factor 10 (Homo sapiens) (O15520 whole entry, looked up): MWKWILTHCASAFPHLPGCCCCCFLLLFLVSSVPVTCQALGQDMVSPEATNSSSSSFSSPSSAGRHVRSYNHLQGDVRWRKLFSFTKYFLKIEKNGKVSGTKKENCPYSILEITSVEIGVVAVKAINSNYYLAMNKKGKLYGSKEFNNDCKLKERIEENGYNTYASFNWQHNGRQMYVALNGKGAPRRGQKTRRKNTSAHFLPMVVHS

[6] = test system: glycogen synthase kinase-3 (GSK3A per assay name; protocol says GSK3B); experiment: compounds binding glycogen synthase kinase-3 – biochemical, small-molecule microarray, 635 nm fluorescence, GSK3A, primary screen (AID 1103); details: fluorescence 635 nm, higher = more signal; note: the record names both GSK3A and GSK3B
[7] = molecular target: Epidermal growth factor receptor (Homo sapiens) (UniProt P00533); experiment: compounds binding epidermal growth factor receptor – biochemical, small-molecule microarray, 635 nm fluorescence, primary screen (AID 1104); details: EGFR binding, higher = more signal;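 note: score merges 667 nm emission intensity with spot signal to noise over triplicate slides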
Chain of Epidermal growth factor receptor (Homo sapiens) (P00533 whole entry, looked up): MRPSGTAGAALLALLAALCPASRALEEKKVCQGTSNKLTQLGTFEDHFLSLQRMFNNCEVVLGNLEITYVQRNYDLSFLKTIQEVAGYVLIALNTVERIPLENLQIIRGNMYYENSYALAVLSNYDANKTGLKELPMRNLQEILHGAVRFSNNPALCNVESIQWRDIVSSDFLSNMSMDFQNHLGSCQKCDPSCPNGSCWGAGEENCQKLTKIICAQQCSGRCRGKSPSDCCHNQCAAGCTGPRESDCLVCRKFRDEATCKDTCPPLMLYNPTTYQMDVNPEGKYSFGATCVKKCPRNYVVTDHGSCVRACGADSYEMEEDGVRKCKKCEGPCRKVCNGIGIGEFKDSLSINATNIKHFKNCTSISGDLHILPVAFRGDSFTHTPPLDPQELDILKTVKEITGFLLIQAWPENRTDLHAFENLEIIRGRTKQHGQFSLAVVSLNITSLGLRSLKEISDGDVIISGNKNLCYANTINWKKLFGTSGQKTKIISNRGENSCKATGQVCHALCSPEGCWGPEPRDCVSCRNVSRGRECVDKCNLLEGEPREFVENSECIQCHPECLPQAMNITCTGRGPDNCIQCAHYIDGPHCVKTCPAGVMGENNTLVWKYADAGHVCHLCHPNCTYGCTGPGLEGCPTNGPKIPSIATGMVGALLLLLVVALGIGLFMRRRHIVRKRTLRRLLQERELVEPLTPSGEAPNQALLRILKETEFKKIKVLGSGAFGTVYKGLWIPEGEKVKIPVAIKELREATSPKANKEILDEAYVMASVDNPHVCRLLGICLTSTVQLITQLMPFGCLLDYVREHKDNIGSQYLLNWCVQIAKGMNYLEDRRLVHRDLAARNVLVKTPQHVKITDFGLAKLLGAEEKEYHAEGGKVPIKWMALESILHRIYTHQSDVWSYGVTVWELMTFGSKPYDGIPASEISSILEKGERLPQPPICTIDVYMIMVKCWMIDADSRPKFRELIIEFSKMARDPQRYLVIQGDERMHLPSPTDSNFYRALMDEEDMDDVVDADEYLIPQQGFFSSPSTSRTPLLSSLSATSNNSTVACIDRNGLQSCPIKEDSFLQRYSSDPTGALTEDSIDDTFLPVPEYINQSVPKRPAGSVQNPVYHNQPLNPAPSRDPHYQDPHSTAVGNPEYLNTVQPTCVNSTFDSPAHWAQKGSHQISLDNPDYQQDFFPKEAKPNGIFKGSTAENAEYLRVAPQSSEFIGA

[8] = molecular target: Follistatin-related protein 3 (Homo sapiens) (UniProt O95633); experiment: compounds binding follistatin-related protein 3 – biochemical, small-molecule microarray, 635 nm fluorescence, primary screen (AID 1105); details: FSTL3 binding, higher = more signal;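 note: score merges emission near 667 nm and signal to noise per printed spot across three slides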
Chain of Follistatin-related protein 3 (Homo sapiens) (O95633 whole entry, looked up): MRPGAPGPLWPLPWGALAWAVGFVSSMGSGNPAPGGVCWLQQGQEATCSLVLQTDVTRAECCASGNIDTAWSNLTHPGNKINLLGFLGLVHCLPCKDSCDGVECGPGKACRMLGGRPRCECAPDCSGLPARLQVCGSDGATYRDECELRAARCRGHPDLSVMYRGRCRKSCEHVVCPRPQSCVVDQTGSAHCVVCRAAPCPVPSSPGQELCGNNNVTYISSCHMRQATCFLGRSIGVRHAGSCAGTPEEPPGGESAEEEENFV

[9] = molecular target: Dickkopf-related protein 1 (Homo sapiens) (UniProt O94907); experiment: small molecules binding DKK1 protein – biochemical, small-molecule microarray, 635 nm fluorescence scan, primary screen (AID 1106); details: higher = more signal;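 note: score merges emission near 667 nm with signal to noise over three replicate slides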
Chain of Dickkopf-related protein 1 (Homo sapiens) (O94907 whole entry, looked up): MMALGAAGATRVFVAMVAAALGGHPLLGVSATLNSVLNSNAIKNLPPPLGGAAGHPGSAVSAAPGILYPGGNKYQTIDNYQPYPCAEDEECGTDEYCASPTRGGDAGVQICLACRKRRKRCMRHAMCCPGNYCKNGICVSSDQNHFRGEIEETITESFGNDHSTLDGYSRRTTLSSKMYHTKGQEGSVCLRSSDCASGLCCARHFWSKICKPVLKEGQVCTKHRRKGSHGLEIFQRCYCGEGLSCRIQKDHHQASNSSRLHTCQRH

[10] = test system: Inhibin beta A chain (activin A); experiment: small molecules binding activin A – biochemical, small-molecule microarray, 635 nm fluorescence scan, primary screen (AID 1107); details: INHBA, higher = more signal;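 note: mouse activin A protein probed at 4.33 µg/mL on printed slides; score merges bound-protein fluorescence near 667 nm with spot signal-to-noise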
[11] = test system: Human papillomavirus type 1a protein E7 (residues 44-93); experiment: small molecules binding HPV E7 44-93 – biochemical, small-molecule microarray, residues 44-93, 635 nm fluorescence, primary screen (AID 1108); details: fluorescence 635 nm, higher = more signal;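 note: E7 fragment applied at 1 µg/mL in TBST for 1 h at 4 C; score combines spot fluorescence with its signal to noise ratio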
[12] = hepatitis C replication reporter changes, two-sided – Huh7 cells, luciferase reporter, HCV replication inhibitor project, primary screen (AID 1109); details: Huh7 HCV replicon luciferase reporter, 48 h; higher = more signal;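 note: huh7 hepatoma cells harbouring a luciferase neomycin HCV replicon reporter; luciferase luminescence as measure of HCV replicon replication; test concentration not given here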
[13] = molecular target: Left-right determination factor 2 (Homo sapiens) (UniProt O00292); experiment: small molecules binding LEFTY2 protein – biochemical, small-molecule microarray, 635 nm fluorescence scan, primary screen (AID 1110); details: higher = more signal
Chain of Left-right determination factor 2 (Homo sapiens) (O00292 whole entry, looked up): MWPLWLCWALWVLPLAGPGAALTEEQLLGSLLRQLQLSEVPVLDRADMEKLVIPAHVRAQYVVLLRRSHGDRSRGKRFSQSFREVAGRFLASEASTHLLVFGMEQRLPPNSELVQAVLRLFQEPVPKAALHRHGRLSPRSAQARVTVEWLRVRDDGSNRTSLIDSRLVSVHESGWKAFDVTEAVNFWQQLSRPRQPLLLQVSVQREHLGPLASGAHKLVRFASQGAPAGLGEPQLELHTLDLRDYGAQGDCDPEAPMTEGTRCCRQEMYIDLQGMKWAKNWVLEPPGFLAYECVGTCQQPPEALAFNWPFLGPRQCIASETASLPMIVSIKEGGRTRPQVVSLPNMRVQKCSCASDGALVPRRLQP

[14] = molecular target: Calmodulin-1 (Homo sapiens) (UniProt P0DP23); experiment: small molecules binding calmodulin-1 with EGTA – biochemical, small-molecule microarray, Cy5-labelled CALM1, profiling panel (AID 1111); details: Cy5-CALM1 binding fluorescence, higher = more signal;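 note: labelled calmodulin applied in Tris saline Tween buffer holding calcium plus EGTA and DTT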
[15] = molecular target: Calmodulin-1 (Homo sapiens) (UniProt P0DP23); experiment: small molecules binding Ca-loaded calmodulin-1 – biochemical, small-molecule microarray, Cy5-labelled CALM1, plus calcium, artefact control for SMM control-protein annotation, profiling panel (AID 1112); details: Cy5-CALM1 binding fluorescence, higher = more signal;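 note: score merges spot fluorescence with signal to noise from triplicate slides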
[16] = probe aWnt5a binding to arrayed compounds – biochemical, biotinylated probe, 635/667 nm fluorescence, primary screen (AID 1113); details: small-molecule microarray, higher = more signal;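 note: score merges 667 nm fluorescence intensity with signal-to-noise per printed feature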
[17] = probe aShh binding to arrayed compounds – biochemical, biotinylated probe, 635/667 nm fluorescence, primary screen (AID 1114); details: small-molecule microarray, higher = more signal;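 note: probe is biotin-labelled aShh protein from a stem cell growth factor screen; measures binding of labelled protein to compounds printed on the slide; score merges feature fluorescence at 667 nm with signal-to-noise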
[18] = probe aNog binding to arrayed compounds – biochemical, biotinylated probe, 635/667 nm fluorescence, primary screen (AID 1115); details: small-molecule microarray, higher = more signal;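 note: probe is biotinylated aNog protein used at 0.15 µg/mL for 1 h at 4 C; z-score combines 667 nm fluorescence of each spot with its signal to noise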
[19] = molecular target: Torsin-1A-interacting protein 1 (Homo sapiens) (UniProt Q5JTV8); experiment: compound microarray binding of lysate hLAP1 – cell lysate, small-molecule microarray, COS7 lysate, 635/667 nm fluorescence, primary screen (AID 1116); details: 635 nm fluorescence, higher = more signal
Chain of Torsin-1A-interacting protein 1 (Homo sapiens) (Q5JTV8 whole entry, looked up): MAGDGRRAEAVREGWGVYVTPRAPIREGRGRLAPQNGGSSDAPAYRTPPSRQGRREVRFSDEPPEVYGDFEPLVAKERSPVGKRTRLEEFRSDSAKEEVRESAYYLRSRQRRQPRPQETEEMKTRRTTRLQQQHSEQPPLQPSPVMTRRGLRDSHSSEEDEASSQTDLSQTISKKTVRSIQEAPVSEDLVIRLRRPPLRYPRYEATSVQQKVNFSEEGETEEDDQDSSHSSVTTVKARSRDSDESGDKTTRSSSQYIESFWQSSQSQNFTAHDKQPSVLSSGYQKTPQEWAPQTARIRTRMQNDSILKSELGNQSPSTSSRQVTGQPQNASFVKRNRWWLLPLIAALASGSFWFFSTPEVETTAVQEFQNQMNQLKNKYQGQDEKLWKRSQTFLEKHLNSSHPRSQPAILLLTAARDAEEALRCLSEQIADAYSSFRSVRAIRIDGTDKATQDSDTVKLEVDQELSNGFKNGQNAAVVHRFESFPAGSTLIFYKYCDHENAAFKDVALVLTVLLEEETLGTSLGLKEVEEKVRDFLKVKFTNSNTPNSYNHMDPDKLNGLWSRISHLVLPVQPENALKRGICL

[20] = molecular target: Alpha-bungarotoxin (Bungarus multicinctus) (UniProt P60615); experiment: compounds binding labelled alpha-BTX control protein – biochemical, small-molecule microarray, Alexa647 label, 635/667 nm fluorescence, artefact control for SMM control protein annotation, profiling panel (AID 1117); details: alpha-BTX-A647 binding fluorescence, higher = more signal
Chain of Alpha-bungarotoxin (Bungarus multicinctus) (P60615 whole entry, looked up): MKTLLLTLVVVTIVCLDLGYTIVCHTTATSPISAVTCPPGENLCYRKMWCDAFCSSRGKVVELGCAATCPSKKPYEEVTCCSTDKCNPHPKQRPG

C=CCNC(=O)[C@@H]1[C@H]2C(=O)O[C@H](c3ccccc3)[C@H](c3ccccc3)N2[C@H](c2ccc(O)cc2)[C@@]12C(=O)N(C(=O)OCCOC)c1ccc(C#CCNC(N)=O)cc12
composite z-score [1]: 0.88 | composite z-score [2]: 0.148 | composite z-score [3]: 0.658 | z-score [4]: -0.273 (inactive) | composite z-score [5]: 0.969 | composite z-score [6]: 1.06 | composite z-score [7]: 0.119 | composite z-score [8]: 1.08 | composite z-score [9]: 0.417 | composite z-score [10]: 1.02 | composite z-score [11]: 1.32 | z-score [12]: -0.578 | composite z-score [13]: 0.31 | composite z-score [14]: 1.83 | composite z-score [15]: 0.294 | composite z-score [16]: 0.0017 | composite z-score [17]: 1.68 | composite z-score [18]: 0.681 | composite z-score [19]: 1.45 | composite z-score [20]: 0.83

C=CC1(C(=O)OC)CC=C(C(=O)OC)CC1 (stereo not given)
composite z-score [1]: 0.0006 | composite z-score [2]: -0.259 | composite z-score [3]: -0.425 | z-score [4]: -1.38 (inactive) | composite z-score [5]: 0.916 | composite z-score [6]: 1.15 | composite z-score [7]: 0.478 | composite z-score [8]: 0.791 | composite z-score [9]: 0.908 | composite z-score [10]: -0.115 | composite z-score [11]: 1.1 | z-score [12]: -0.928 | composite z-score [13]: 1.24 | composite z-score [14]: 0.887 | composite z-score [15]: 0.234 | composite z-score [16]: -0.141 | composite z-score [17]: 1.1 | composite z-score [18]: -0.0689 | composite z-score [19]: 1.1 | composite z-score [20]: 0.605

O=C(NCCN1CCOCC1)C1N=C(c2ccc(OCCCO)cc2)N(c2ccccc2)O1 (stereo not given)
composite z-score [1]: 0.439 | composite z-score [2]: 0.273 | composite z-score [3]: 0.766 | z-score [4]: -0.764 (inactive) | composite z-score [5]: 1.56 | composite z-score [6]: 1.08 | composite z-score [7]: 0.837 | composite z-score [8]: 0.751 | composite z-score [9]: 0.915 | composite z-score [10]: 0.145 | composite z-score [11]: 0.694 | z-score [12]: 0.289 | composite z-score [13]: 1.08 | composite z-score [14]: 0.745 | composite z-score [15]: -0.177 | composite z-score [16]: 0.139 | composite z-score [17]: -0.0457 | composite z-score [18]: 0.05 | composite z-score [19]: 1.68 | composite z-score [20]: 1.55

COC(=O)[C@@]1(Cc2ccc(F)cc2)[C@H]2c3cc(C(=O)N(C)C)n(Cc4cc(F)c(F)c(F)c4)c3C[C@H]2CN1C(=O)c1ccccc1
composite z-score [1]: 0.931 | composite z-score [2]: 0.9 | composite z-score [3]: 1.19 | z-score [4]: -1.91 (inactive) | composite z-score [5]: 1.16 | composite z-score [6]: 0.744 | composite z-score [7]: -0.024 | composite z-score [8]: 1.08 | composite z-score [9]: -0.85 | composite z-score [10]: 0.529 | composite z-score [11]: 1.32 | z-score [12]: -2.75 | composite z-score [13]: -0.323 | composite z-score [14]: 1.6 | composite z-score [15]: 1.01 | composite z-score [16]: 0.245 | composite z-score [17]: 0.566 | composite z-score [18]: 2.27 | composite z-score [19]: 1.16 | composite z-score [20]: 1.17

C=C(CC1([C@@H](NP(=O)(c2ccccc2)c2ccccc2)[C@H]2C[C@@H]2CCCC)CC1)c1ccccc1
composite z-score [1]: 0.339 | composite z-score [2]: 0.786 | composite z-score [3]: 0.994 | z-score [4]: -2.51 (inactive) | composite z-score [5]: 0.0431 | composite z-score [6]: 0.014 | composite z-score [7]: 0.243 | composite z-score [8]: 0.438 | composite z-score [9]: 0.104 | composite z-score [10]: 0.705 | composite z-score [11]: 1.23 | z-score [12]: -0.776 | composite z-score [13]: -0.0117 | composite z-score [14]: 1.19 | composite z-score [15]: 1.15 | composite z-score [16]: 0.186 | composite z-score [17]: 0.257 | composite z-score [18]: 0.0585 | composite z-score [19]: 1.17 | composite z-score [20]: 0.598

Reference: PubChem BioAssay
